Measured values taken from publication PMC11995724, “Antibiotic target discovery by integrated phenotypic and activity-based profiling of electrophilic fragments” (Cell chemical biology, 2025).
Hit rate of the full screen: of about 3,200 compounds, about 75 (2%) showed an effect of 50% or more. What follows is part of a selection rich in strong results, with near analogues and random picks from the rest.

tested on: T1, S. aureus MSSA476; set-up: species or system S. aureus MSSA476 (TSB) or V. cholerae SAD30 (LB); 384-well bacterial growth screen at 25 uM, OD600 relative to DMSO control; settings: relative growth, OD600, TSB; 25 µM; inhibitor
T1 construct: MSSA476

Going from `Cc1cc(C(=O)CCl)c(C)n1Cc1cccs1` [10-D03, 2-chloro-1-{2,5-dimethyl-1-[(thiophen-2-yl)methyl]-1H-pyrrol-3-yl}ethan-1-one] to `Cc1cc(C(=O)CCl)c(C)n1CCc1cccs1` [10-F16, 2-chloro-1-{2,5-dimethyl-1-[2-(thiophen-2-yl)ethyl]-1H-pyrrol-3-yl}ethan-1-one], the “% of control remaining” value falls from 122.5% to 20.3125%.

Compared with `Cc1cc(C(=O)CCl)c(C)n1CCc1ccc(Cl)cc1` [10-N16, 2-chloro-1-{1-[2-(4-chlorophenyl)ethyl]-2,5-dimethyl-1H-pyrrol-3-yl}ethan-1-one], `Cc1cc(C(=O)CCl)c(C)n1CCc1ccc(F)cc1` [10-G14, 2-chloro-1-{1-[2-(4-fluorophenyl)ethyl]-2,5-dimethyl-1H-pyrrol-3-yl}ethan-1-one] is higher in “% of control remaining” value: 5.9375% for the first, 123.75% for the second.

Compared with `COCCn1c(C)cc(C(=O)CCl)c1C` [10-D13, 2-chloro-1-[1-(2-methoxyethyl)-2,5-dimethyl-1H-pyrrol-3-yl]ethan-1-one], `Cc1cc(C(=O)CCl)c(C)n1CCc1ccccc1` [10-B18, 2-chloro-1-[2,5-dimethyl-1-(2-phenylethyl)-1H-pyrrol-3-yl]ethan-1-one] is lower in “% of control remaining” value: 103.125% for the first, 102.188% for the second.

Compared with `Cc1cc(C(=O)CCl)c(C)n1Cc1ccccc1` [10-M14, 1-(1-benzyl-2,5-dimethyl-1H-pyrrol-3-yl)-2-chloroethan-1-one], `Cc1cc(C(=O)CCl)c(C)n1Cc1ccccc1Cl` [10-P16, 2-chloro-1-{1-[(2-chlorophenyl)methyl]-2,5-dimethyl-1H-pyrrol-3-yl}ethan-1-one] is lower in “% of control remaining” value: 143.438% for the first, 127.813% for the second.

First: Cc1cc(C(=O)CCl)c(C)n1Cc1ccc(F)cc1 [10-N17, 2-chloro-1-{1-[(4-fluorophenyl)methyl]-2,5-dimethyl-1H-pyrrol-3-yl}ethan-1-one]
Second: COc1ccc(C(=O)CCl)c(OC)c1 [10-G18, 2-chloro-1-(2,4-dimethoxyphenyl)ethan-1-one]
The “% of control remaining” value of the first is lower: 4.6875% for the first, 124.375% for the second.

First: O=C(CCl)NC(Cc1ccccc1)c1ccccc1F (stereo not shown) [7-N10, 2-chloro-N-[1-(2-fluorophenyl)-2-phenylethyl]acetamide]
Second: O=C(CCl)NC(Cc1cccc(O)c1)c1ccccc1 (stereo not shown) [7-N20, 2-chloro-N-[2-(3-hydroxyphenyl)-1-phenylethyl]acetamide]
The “% of control remaining” value of the first is lower: 83.5165% for the first, 100.157% for the second.

Going from `CC(Cl)C(=O)N1CCNC(=O)C1Cc1nc2ccccc2o1` (stereo not shown) [6-P03, 3-[(1,3-benzoxazol-2-yl)methyl]-4-(2-chloropropanoyl)piperazin-2-one] to `N#CC(C(=O)CCl)=C1NC(=O)c2ccccc2N1` [10-P14, 4-chloro-3-oxo-2-(4-oxo-1,2,3,4-tetrahydroquinazolin-2-ylidene)butanenitrile], the “% of control remaining” value falls from 97.3171% to 93.75%.

Going from `c1ccc(CSSCc2ccccc2)cc1` [10-O21, [(benzyldisulfanyl)methyl]benzene] to `C/C(O)=C(\C#N)C(=O)Nc1ccc(-c2ccccc2Cl)cc1` [9-P22, (2Z)-N-{2'-chloro-[1,1'-biphenyl]-4-yl}-2-cyano-3-hydroxybut-2-enamide], the “% of control remaining” value falls from 113.125% to 50.9363%.

Going from `Cl.O=C(CCl)NCC(c1ccccc1Cl)N1CCCC1` (stereo not shown) [6-G17, 2-chloro-N-[2-(2-chlorophenyl)-2-(pyrrolidin-1-yl)ethyl]acetamide hydrochloride] to `CC(C)CNC(=O)c1ccccc1NC(=O)CCl` [4-E04, 2-(2-chloroacetamido)-N-(2-methylpropyl)benzamide], the “% of control remaining” value falls from 101.415% to 88.4231%.

First: COc1ccc(N2C(=O)C=CC2=O)c([N+](=O)[O-])c1 [10-L11, 1-(4-methoxy-2-nitrophenyl)-2,5-dihydro-1H-pyrrole-2,5-dione]
Second: COc1cc(Cl)c(C)cc1N1C(=O)C=CC1=O [10-B15, 1-(4-chloro-2-methoxy-5-methylphenyl)-2,5-dihydro-1H-pyrrole-2,5-dione]
The “% of control remaining” value of the first is higher: 100% for the first, 91.875% for the second.

Compared with `O=C(CCl)NCC(=O)Nc1ccc(F)c(F)c1` [4-L16, 2-chloro-N-{[(3,4-difluorophenyl)carbamoyl]methyl}acetamide], `O=C(CCl)c1ccc(F)c(F)c1` [10-L13, 2-chloro-1-(3,4-difluorophenyl)ethan-1-one] is higher in “% of control remaining” value: 109.004% for the first, 110.313% for the second.

First: N#CC(C(=O)CCl)=C1Nc2ccccc2S1 [10-J04, 4-chloro-2-(2,3-dihydro-1,3-benzothiazol-2-ylidene)-3-oxobutanenitrile]
Second: N#CC(C(=O)CCl)=C1Nc2cc(Cl)ccc2S1 [10-O08, 4-chloro-2-(5-chloro-2,3-dihydro-1,3-benzothiazol-2-ylidene)-3-oxobutanenitrile]
The “% of control remaining” value of the first is lower: 43.75% for the first, 100% for the second.

Compared with `CCn1cc(S(=O)(=O)N2CCSSCC2)cn1` [10-N19, 5-[(1-ethyl-1H-pyrazol-4-yl)sulfonyl]-1,2,5-dithiazepane], `C=CC(=O)N1CCC(C(=O)Nc2ccc(CC)cc2)CC1` [3-J12, N-(4-ethylphenyl)-1-(prop-2-enoyl)piperidine-4-carboxamide] is higher in “% of control remaining” value: 97.1875% for the first, 97.5185% for the second.

Going from `Cc1cc(CN(C(=O)CCl)c2csnc2C)cs1` [5-C12, 2-chloro-N-(3-methyl-1,2-thiazol-4-yl)-N-[(5-methylthiophen-3-yl)methyl]acetamide] to `O=C(CCl)c1ccc(Cl)c(Cl)c1` [10-L16, 2-chloro-1-(3,4-dichlorophenyl)ethan-1-one], the “% of control remaining” value falls from 105.282% to 5%.

Going from `N#CC(=Cc1cccc(F)c1)C(=O)Nc1cc(Cl)ccc1Cl` [9-P03, 2-cyano-N-(2,5-dichlorophenyl)-3-(3-fluorophenyl)prop-2-enamide] to `CC(O)=C(C#N)C(=O)Nc1ccc(-c2ccccc2Cl)c(Cl)c1` [9-L22, 2-cyano-N-{2,2'-dichloro-[1,1'-biphenyl]-4-yl}-3-hydroxybut-2-enamide], the “% of control remaining” value falls from 107.865% to 33.2584%.

Compared with `C=CC(=O)N1CCC(C(=O)N2CCN(CC(C)C)C(=O)C2C)CC1` (stereo not shown) [2-B08, 3-methyl-1-(2-methylpropyl)-4-[1-(prop-2-enoyl)piperidine-4-carbonyl]piperazin-2-one], `C=CC(=O)N1CCC(c2ncc(C(=O)O)o2)CC1` [2-G19, 2-[1-(prop-2-enoyl)piperidin-4-yl]-1,3-oxazole-5-carboxylic acid] is higher in “% of control remaining” value: 92.6023% for the first, 116.275% for the second.

First: O=C(CCl)N1N=C(c2cccc(F)c2)CC1c1cccs1 (stereo not shown) [4-E22, 2-chloro-1-[3-(3-fluorophenyl)-5-(thiophen-2-yl)-4,5-dihydro-1H-pyrazol-1-yl]ethan-1-one]
Second: Cc1cc(C)cc(-c2cc(NC(=O)CCl)n(-c3ccccc3)n2)c1 [4-K04, 2-chloro-N-[3-(3,5-dimethylphenyl)-1-phenyl-1H-pyrazol-5-yl]acetamide]
The “% of control remaining” value of the first is higher: 121.582% for the first, 80.4192% for the second.

First: O=C(CCl)NCc1cc([N+](=O)[O-])ccc1O [4-A05, 2-chloro-N-[(2-hydroxy-5-nitrophenyl)methyl]acetamide]
Second: N#Cc1cc([N+](=O)[O-])ccc1NC(=O)CCl [4-O09, 2-chloro-N-(2-cyano-4-nitrophenyl)acetamide]
The “% of control remaining” value of the first is lower: 92.6155% for the first, 100.619% for the second.

Compared with `O=C(CCl)NSc1ccc([N+](=O)[O-])cc1` [4-P13, 2-chloro-N-[(4-nitrophenyl)sulfanyl]acetamide], `COC(=O)c1cccc(C(=O)CCl)c1` [10-I11, methyl 3-(2-chloroacetyl)benzoate] is higher in “% of control remaining” value: 1.906% for the first, 61.5625% for the second.

Compared with `CC(O)=C(C#N)C(=O)Nc1ccc(C(F)(F)F)cc1` [9-A05, 2-cyano-3-hydroxy-N-[4-(trifluoromethyl)phenyl]but-2-enamide], `Cc1ccc(C=C(C#N)C(=O)NCc2ccco2)o1` [8-P19, 2-cyano-N-[(furan-2-yl)methyl]-3-(5-methylfuran-2-yl)prop-2-enamide] is higher in “% of control remaining” value: 71.6105% for the first, 89.6266% for the second.

Going from `N#CC(=Cc1ccc([N+](=O)[O-])o1)C(=O)NCc1ccco1` [8-I17, 2-cyano-N-[(furan-2-yl)methyl]-3-(5-nitrofuran-2-yl)prop-2-enamide] to `N#CC(=Cc1cc2ccccc2o1)C(=O)NCc1ccco1` [9-O08, 3-(1-benzofuran-2-yl)-2-cyano-N-[(furan-2-yl)methyl]prop-2-enamide], the “% of control remaining” value rises from -0.6639% to 115.056%.

First: COc1ccc(C(=O)CCl)cc1Cl [10-D10, 2-chloro-1-(3-chloro-4-methoxyphenyl)ethan-1-one]
Second: O=C(CCl)c1ccc2[nH]c(=O)[nH]c2c1 [10-I14, 5-(2-chloroacetyl)-2,3-dihydro-1H-1,3-benzodiazol-2-one]
The “% of control remaining” value of the first is lower: -0.3125% for the first, 100.313% for the second.

Going from `CC(Cl)C(=O)NC(C)c1ccc(C(F)(F)F)nc1Cl` (stereo not shown) [7-G09, 2-chloro-N-{1-[2-chloro-6-(trifluoromethyl)pyridin-3-yl]ethyl}propanamide] to `C=CC(=O)Nc1cccc(-c2nc(COC)no2)c1C` [1-J08, N-{3-[3-(methoxymethyl)-1,2,4-oxadiazol-5-yl]-2-methylphenyl}prop-2-enamide], the “% of control remaining” value falls from 111.774% to 101.626%.
